# Screening results as filed in PubChem.
# TDP1 cell noCPT: qHTS for Inhibitors of human tyrosyl-DNA phosphodiesterase 1 (TDP1): qHTS in cells in absence of CPT | DT40 Tdp1-/- hTDP1 cells, no CPT, ATP luminescence, 48 h | Potency, µM (series often up to 46.2 µM), for inactives: top-dose activity change, negative = growth inhibition, actives largely listed as inhibitors | 420,000 tested, 15% active | AID 686978, 2013; further: potency means the concentration at half of the fitted maximal effect; nearly all actives have a fitted effect of over 55% in size
#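 Readout: luminescence from CellTiter-Glo after 30 min in the dark at RT. Cells: DT40 Tdp1-/- with stable hTDP1, 400/well. Exposure: compounds alone, ≥48 hr, 37 °C.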
# ELG1 repair inh: blocks ELG1-dependent DNA repair in HEK293T cells. HEK293T ELG1-luciferase reporter, luminescence, 16 h; DNA damage induced by 5-fluorouridine. Potency, µM (series often up to 46.1 µM), inactives show at the top dose activity change, negative = inhibition, usual class: inhibitors. 330,000 tested, 2.3% active. AID 504467; further: potency means the concentration at half of the fitted maximal effect; nearly all actives have a fitted effect of over 55% in size
#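 In this reporter screen, reduction of luminescence relative to DMSO vehicle indicated activity. Compounds and 5-fluorouridine were added together to 2,000 cells per well, incubated for 16 hr at 37 °C, then developed with ONE-Glo.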
# IL1B secr inh: inhibitors of inflammasome signaling (IL-1 beta secretion) | AID 743279 | THP-1 LPS/ATP IL-1B secretion, AlphaLISA, 16 h; stronger effect = lower value | activity change, % at 57.5 µM | 360,000 tested, 4.7% active; in the data active means activity change below about -50%; inconclusive means mostly about -30% to -49%
#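 THP-1 cells pretreated 1 hr with compounds (up to 57.5 uM final), then stimulated with LPS (250 ng/mL final) plus ATP (1.25 mM final); secreted IL-1B measured by AlphaLISA after 16 hr, decreased signal indicating inhibition.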
# HT1080NT lethal: kills 2HG-producing HT-1080-NT fibrosarcoma cells; 360,000 tested, 1.6% active; HT-1080-NT fibrosarcoma viability, CellTiter-Glo ATP luminescence, 48 h; Potency, µM (highest dose often 46.1 µM), for inactives: top-dose activity, negative = less viability, actives largely listed as cytotoxic;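 further: NT is the 2HG producing partner of a matched IDH1 knockdown line; potency means the concentration at half of the fitted maximal effect; 0% = DMSO-treated cells and -100% = media-only wells without cells; nearly all actives have a fitted effect of over 55% in size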
#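 Luminescent CellTiter-Glo readout after 48 hours of compound exposure at 37 degrees C defined viability of HT-1080-NT cells. Activity was normalized to DMSO wells and cell-free media wells; concentration-response curves were fitted and assigned curve classes.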
# TDP1 cell CPT: DT40-hTDP1 cell growth loss with CPT; chicken DT40 Tdp1-/-;hTDP1 cells + 20 nM CPT, ATP luminescence, 48 h; Potency, µM (series often up to 46.2 µM), without a hit: top-dose activity change, negative = growth inhibition, usual class: inhibitors; 420,000 tested, 12% active; AID 686979; further: potency means the concentration at half of the fitted maximal effect; nearly all actives have a fitted effect of over 55% in size
#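 Chicken DT40 Tdp1-/- cells complemented with human TDP1, 400 cells/well, exposed to compounds plus 20 nM camptothecin for at least 48 h at 37 C; viability read as ATP content by CellTiter-Glo luminescence.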
# HT1080 IDH1KD tx: HT-1080 IDH1 knockdown cell toxicity (counter line). 360,000 tested, 2% active. Potency, µM (top dose mostly 46.1 µM), for inactives: top-dose activity, negative = toxicity, most hits filed as cytotoxic. HT-1080 IDH1 knockdown viability, ATP luminescence, 48 h;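 further: potency means the concentration at half of the fitted maximal effect; 0% = DMSO wells and -100% = cell-free medium wells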
#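 After a 2 h attachment period, IDH1KD HT-1080 cells took pin-transferred compound for 48 h at 37 °C; ATP-based luminescence after 10 min room-temperature reagent incubation reported viability.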
# * hit, by the source's call; ? = inconclusive; nt = no result shown; [ ] = another dose, or the depositor's remark. Hits are enriched below; roughly 19% of the tested compounds scored in any of these assays. Unless noted, the call rests on the fitted dose curve; in most records, active means well fitted curve in the direction sought with a large enough effect; inconclusive means small, poorly fitted or top-dose-only effect, or another doubt; inactive means no such curve, though single readings can be large; an effect the other way counts as inactive or inconclusive. Unless noted, on the % scale 0 is the no-effect control and ±100 the full control effect.
SMILES,TDP1 cell noCPT,ELG1 repair inh,IL1B secr inh,HT1080NT lethal,TDP1 cell CPT,HT1080 IDH1KD tx
CCN(CC)CCCNC(=O)c1cn(CC(C)C)c(=O)c2c1c1ccccc1n2C,-19%,1%,-11,2%,15%,5%
COc1ccc(-c2nnc(SCc3ccc(C(=O)O)cc3)n2C)cc1OC,0%,-21%,31,-4%,1%,0%
COc1cccc(/C=N/NC(=O)c2cc3c(OC)c(OC)ccc3[nH]2)c1OC,2.6µM*,?,26,?,2.3µM*,6.5µM*
COc1cc(OC)cc(C(=O)NNC(=O)CCC(=O)c2cc(C)sc2C)c1,-17%,-1%,10,6%,-8%,16%
N/C(=N\OC(=O)c1ccccc1)c1ccccn1,-20%,?,4,?,-7%,?
CC(C)CCn1nnnc1C(c1ccc(N(C)C)cc1)N1CCN(C(=O)c2ccco2)CC1 (stereo not given),-16%,2%,-65*,1%,-12%,0%
Cc1nc2sc(C(=O)N(C)Cc3ccccc3)c(NC(=O)c3ccccc3)c2c(C)c1Cl,16µM*,nt,nt,nt,?,nt
CNc1cncc(-c2ccc(OC)cc2)n1,-23%,nt,-6,5%,-8%,15%
CN(CC(=O)Nc1ccc(Cl)cc1)C(=O)c1ccc(-n2cncn2)c([N+](=O)[O-])c1,?,21%,-5,-1%,-14%,-17%
CCOC(=O)CSc1cc(-c2ccccc2)nc2ncnn12,?,?,nt,?,-9%,18µM*
COc1ccc(CC(N)c2csc(NC(=O)Nc3ccccc3C(C)(C)C)n2)cc1 (stereo not given),?,nt,-52*,?,?,?
COC(=O)c1ccccc1C(=O)NCC1Cc2cc(-c3nc(C)cnc3C)ccc2O1 (stereo not given),-9%,nt,nt,nt,11%[9.04 µM],nt
Cc1nn(CC(C)C)c(Cl)c1C(=O)N(C)CC(=O)Nc1ccc(Cl)cc1,?,nt,12,-7%,?,-19%
COc1cccc(NC(=O)Nc2nc(SC)ns2)c1,?,?,-98*,?,9.2µM*,?
CCOc1ccc(OCc2ccc(C(=O)N/N=C(\C)c3ccccn3)cc2)cc1,0.65µM*,?,113,?,0.92µM*,?
Cn1c(SCC(=O)N2CCc3ccccc32)nc2cccnc21,21µM*,?,-9,-12%,16µM*,-14%
Cc1cccc(CSc2ncc(Cl)c(C(=O)Nc3sc4c(c3C(N)=O)CCCC4)n2)c1,8.2µM*,nt,nt,nt,23µM*,nt
O=C(Oc1ccc(-c2nnco2)cc1)c1ccc(Br)o1,18%,14%,0,-5%,0%,-4%
Cc1ccc(CN2C(=O)c3ccccc3Sc3ccc(C(=O)NCc4ccco4)cc32)cc1,?,nt,nt,nt,-21%,nt
C=C(C)CN=CC1(C)CCC(C)=CO1 (stereo not given),18µM*,nt,-1,3%,16µM*,13%
O=C(NCCCN1CCCC1=O)c1sc2ccccc2c1Cl,-12%,?,6,-11%,0%,5%
CC(C)(C)c1cc2nc3c(c(=O)n2[nH]1)CN(Cc1ccccc1)C3=O,-5%,12%,-7,4%,-14%,4%
COc1ccc(NS(=O)(=O)c2ccc3c(c2)NC(=O)CO3)cc1,-19%,-11%,14,9%,-21%,-5%
O=C(COC(=O)/C=C/c1ccc(OC(F)F)cc1)Nc1ccc(S(=O)(=O)N2CCCC2)cc1,-21%,-3%,20,6%,5%,-2%
CCCNC(=O)c1cc(C2CCCN(C(=O)c3ccc(NC(C)=O)cc3)C2)on1 (stereo not given),-31%,nt,1,14%,2%,3%
SMILES,TDP1 cell noCPT,ELG1 repair inh,IL1B secr inh,HT1080NT lethal,TDP1 cell CPT,HT1080 IDH1KD tx
Cc1nc2c(ccc3nc(NC(=O)c4ccc5c(c4)OCCO5)sc32)s1,18µM*,?,?,1%,16µM*,-1%
Cc1c(C(=O)N2CCC(C)(C(=O)NS(=O)(=O)C3CC3)C2)oc2ccccc12 (stereo not given),0%,nt,20,17%,?,2%
COc1ccc(CC(=O)NCc2cccs2)cc1,15µM*,8%,45,-20%,23µM*,?
COc1ccc(CCNC(=O)c2ccc(N(C)S(=O)(=O)c3ccc(C)cc3)cc2)cc1OC,21µM*,?,-4,?,21µM*,-11%
CCOC(=O)N1CCN(C(=O)C2CCN(Cc3cccc(OCc4ccccc4)c3)CC2)CC1,?,-1%,20,0%,?,-1%
O=C(CSc1nnc(-c2ccc3c(c2)OCO3)o1)Nc1ncc(Cl)cc1Cl,21µM*,?,-4,?,21µM*,?
CC(O)/C=C/c1ccc2ccccc2n1 (stereo not given),?,14%,-96*,?,13µM*,11µM*
NC(=NCCc1ccccc1)c1cccc([N+](=O)[O-])c1,11%,-1%,-22,-15%,-14%,-5%
Cc1cc(/C([O-])=C(/C(=S)Nc2ccc(F)cc2)[n+]2ccccc2)c(C)n1-c1ccc(F)cc1,nt,?,8,0%,nt,-7%
COc1ccc(-c2csc(NC(=O)CS(=O)(=O)c3ccccc3)n2)cc1,23µM*,?,-23,-24%,?,-4%
N#C/C(=C\c1ccncc1)c1nc2ccccc2[nH]1,?,14%,-64*,-23%,?,-1%
COc1cc(/C=C(\C#N)c2nc(-c3cc4ccccc4oc3=O)cs2)ccc1O,18µM*,?,23,-3%,18µM*,-1%
C=CCc1cc(C=O)cc(OCC)c1OCc1ccc(Cl)cc1,?,5%,0,7%,?,28%
COc1ccc(CNc2ncnc3c2cnn3-c2ccc(C)c(C)c2)cc1,-10%,nt,nt,nt,-12%,nt
